Test results: ChEMBL document CHEMBL3988442, “University of Dundee, Small-Polar-MMV Screening Library” (2021)
Screen size: about 48,000 compounds; about 13,000 (27%) showed an effect of 50% or more. Some of the results follow.

test system: Wolbachia pipientis; assay: Anti-Wolbachia Cell-Based Screen; assay type: functional; set-up: scale not given: in the data most compounds retested in dose-response had high values; details: 5 µM

SMILES | Percent Effect
CN(C)c1ccc(CNC(=O)Nc2ccc(S(=O)(=O)C(F)F)cc2)cc1 | -8.512%
CN(C)Cc1ccc(NC(=O)c2nccn3ccnc23)cc1 | 4.692%
CCc1cc(N[C@H](C(N)=O)C(C)C)n2nc(C)c(C)c2n1 | -4.879%
COc1cc(CN(C)C(=O)NCc2cccnc2OC)ccc1SC | -20.02%
N#CC1COCCN1S(=O)(=O)c1ccc(F)c(Br)c1 (stereo unspecified) | -8.72%
CCN(Cc1ccc2c(c1)OCO2)c1ncc(S(N)(=O)=O)s1 | -18.45%
Cn1cccc1C(=O)N1CCC2(CCN(C(=O)c3cccnc3)C2)CC1.O=C(O)C(F)(F)F | 51.82%
Cc1cnc(NC(=O)c2ccc(C3CCCN3CC(C)C)s2)s1 (stereo unspecified) | -4.424%
Cc1ccc(CN2CCN(c3ncccc3Cl)CC2CCO)cc1 (stereo unspecified) | -15.14%
Cc1occc1C(=O)N1CCCN(Cc2cnn(C(C)C)c2)CC1 | -5.086%
CCCN1CCC(CC(=O)N2CCC(C(O)c3nccn3C)CC2)CC1 (stereo unspecified) | 109.9%
CCn1c(C)nnc1CN(C)C1CCN(CC2CCC2)C1 (stereo unspecified) | 111.4%
CN1CCCc2cc(CNC(=O)c3cc[n+]([O-])cc3)ccc21 | 106.3%
N#CC1C(=O)Nc2c(cnn2C2CCCC2)C12CCCC2 (stereo unspecified) | 15.25%
COc1ccc(N(C)C(=O)C2CN(C)CCO2)cc1F (stereo unspecified) | 4.691%
CC(=O)Nc1ccc(CNC2CCCSC2)cc1 (stereo unspecified) | -9.842%
FC(F)(F)c1cc(C2CCN(c3cnccn3)CC2)n2ccnc2n1 | 100.9%
Cc1nc(C2CCCN2CC(=O)NCCOc2ccccc2)no1 (stereo unspecified) | 3.183%
CCc1ccc(CNc2cc(-c3ccoc3C)nn2CCO)o1 | -16.42%
Cc1cccc(N2Cc3nc(=O)[nH]n3C2=O)c1 | 2.871%
Cc1nc(-c2cccc(C(=O)O)c2)cc(C2CCN(C(C)C)C2)n1 (stereo unspecified) | -0.6305%
Cc1cc(F)ccc1S(=O)(=O)N1CCN(C)Cc2ccccc21 | -7.823%
CC(C)c1nc(N2CC(N3CCCCC3C)C2)c2cnn(C)c2n1 (stereo unspecified) | 11.15%
O=S(=O)(N1CCOCC1)N1CCOC(CCCc2ccccc2)C1 (stereo unspecified) | 5.354%

SMILES | Percent Effect
FC(F)(F)c1ccc(-c2noc3c2CN(CC2CCCO2)CC3)cc1 (stereo unspecified) | -4.107%
Cc1ccc(-c2noc(CN3CC(n4cc(C)cn4)C3)n2)cc1 | 109%
O=C(O)C(F)(F)F.c1ccc(CN2Cc3[nH]nc(COCC4CC4)c3C2)nc1 | -4.447%
CC(O)CN(C)S(=O)(=O)c1ccc(C#N)cc1F (stereo unspecified) | -5.528%
CC(C)C(C)NC(=O)Nc1ccc(F)c(C(N)=O)c1 (stereo unspecified) | 114.2%
O=C(c1cccn1Cc1cccs1)N1CCN(C2CC2)CC1 | 5.207%
CC1CN(Cc2ccccc2)CCCN1CCCS(C)(=O)=O (stereo unspecified) | -4.156%
Cc1cc(C(=O)N2CCCC2)ccc1NCCOCC(F)(F)F | -22.68%
Cc1sc2nc(C(F)(F)F)nc(N3CCN(S(C)(=O)=O)CC3)c2c1C | 0.8403%
COc1ccc(CNC(=O)N2CCC(Cc3cnn(C)c3)C2)cc1C (stereo unspecified) | -1.04%
COCc1nc(N(C)C)ncc1C(=O)Nc1ccn(C)n1 | 4.031%
C/C=C(\C)CN1CCCn2nc(CNC(=O)C3CCC3)cc2C1 | 8.995%
COc1ccc(C(=O)N2CCO[C@H]3[C@@H](OCC4CC4)CC[C@@H]32)cc1F | -14.51%
COc1cc(C)c(CNC(C)c2csc(C)n2)cc1OC (stereo unspecified) | -9.97%
CCc1nc(N)nc(N2CCCC3(CN(C)C(=O)O3)C2)c1C (stereo unspecified) | -2.167%
CCOC(=O)C1CCCN(Cc2c[nH]nc2-c2cc3ccccc3o2)C1 (stereo unspecified) | -24.88%
Cc1n[nH]cc1CNC1CCN(c2cccc(C(F)(F)F)c2)CC1 | -2.63%
COc1cc(CCC(=O)NC2CC2)ccc1OCC(F)(F)F | -6.568%
Cc1cnccc1N1CCCN(C(=O)CCc2n[nH]c(C)c2C)CC1 | -9.911%
c1cncc(OC2CCN(CCn3cc4ccccc4n3)CC2)c1 | 92.09%
COC[C@@H]1CCC[C@@]12CN(C(=O)C1CCOCC1)CCO2 | 108.7%
Cc1ccc(NC2COC3(CCN(CC(C)C)CC3)C2)nn1.O=C(O)C(F)(F)F (stereo unspecified) | -1.394%
Cc1nn(C)c(C)c1C1CCCN1C(=O)c1ccc2c(c1)OCCO2 (stereo unspecified) | 107.2%
CCNc1nnc(SCC(=O)N2CCN(Cc3ccc(Cl)s3)CC2)s1 | -3.982%

SMILES | Percent Effect
Cc1nnc2n1CCN(CCS(=O)(=O)c1ccccc1)C2 | 0.264%
CN1CCC2(CC1)Cc1ccccc1CN(C(=O)CN)C2 | 99.69%
Cc1cc(C2CCCN2C(=O)CN2CC3(CCNCC3)OC2=O)on1 (stereo unspecified) | 8.935%
COCC1COCCC12CCN(S(=O)(=O)c1ccc(C)cc1)CC2 (stereo unspecified) | 101.4%
CCOCC1c2c(cnn2CC2CC2)CCN1C(=O)c1ccncn1.O=C(O)C(F)(F)F (stereo unspecified) | -2.874%
CC(C)NC(=O)N[C@H]1C[C@@H](c2nc(-c3ccncc3)no2)N(C)C1 | -7.5%
COc1cccc(N2CCN(Cc3ccc4[nH]ccc4c3)CC2=O)c1 | 81.94%
COc1cc(C(=O)N(Cc2cnn(C)c2)C(C)C)ccc1OCC(N)=O | 4.705%
N#Cc1ccsc1C(=O)N1CCCCC1Cn1cccn1 (stereo unspecified) | -3.499%
CC(C)Nc1ncc(CN2C[C@@H](CN3CCC(O)CC3)[C@@H](CO)C2)cn1 | -6.538%
c1cc(CN2CCN(Cc3cscn3)CC2)cs1 | -0.1438%
CC(=O)Nc1cccc(CN2CCN(C3=NCC(C)(C)S3)CC2)c1 | 100.4%
CCn1nc(C)c(C(C)NC(=O)c2cnc(N(C)C)nc2C)c1C (stereo unspecified) | 101.2%
O=C1N(Cc2ccc(F)c(F)c2)CCCC12CCN(C1CCCCC1)C2 (stereo unspecified) | -2.682%
CC(C)N1CCC(CC(=O)NC[C@H]2CCc3ccccc3O2)CC1 | 10.1%
COCC(=O)N1CCN(C)C(=O)C(Cc2ccccc2-c2cccs2)C1 (stereo unspecified) | 162.7%
Cc1ccc(C)c(Oc2ccc(CNC(=O)C3CCS(=O)(=O)C3)cn2)c1 (stereo unspecified) | -2.907%
C[C@@H]1C[C@H]2CN(C(=O)C3=CCCC3)C[C@H]2O1 | -41.87%
O=C(c1ccc(NC2CC2)nc1)N1CCC(Nc2cccnn2)CC1 | 118.5%
CCS(=O)(=O)NCc1cc(Br)c(OC)c(OC)c1 | -0.2028%
CS(=O)(=O)Cc1nc(CNc2ccc(F)c(F)c2)cs1 | 12.98%
OCCOc1nc(-c2ccccc2Cl)no1 | -14.24%
CC(=O)N(Cc1ncc(C)o1)C1CCN(CCNC2CCCCC2)C1 (stereo unspecified) | -4.891%
